Laboratory results published in PubChem BioAssay (NCI).
“And” between values parts separate entries of the source, which are not always exact repeats. Equal entries are not always repeated. The panel holds about 79,000 compounds, 15% with a hit somewhere; the sample as a whole holds those more often. Cut-off read from the data, not from the text of the source: active = growth inhibition above about 70%; inactive = the rest.

What was measured:
[1] = NCI Yeast Anticancer Drug Screen. Data for the rad50 strain (AID 155);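 note: 0% = growth of vehicle-only cultures of the same strain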; settings: S. cerevisiae rad50 strain growth inhibition, active compounds read high; at 50.0 µM unless noted
Procedure, shortened: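 Cells are treated with compound, grown, and their growth is then scored against vehicle-only cultures of the same repair-deficient yeast strain.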

[2] = NCI Yeast Anticancer Drug Screen. Data for the mec2-1 strain (AID 157); settings: S. cerevisiae mec2-1 strain, active compounds read high; at 50.0 µM unless noted
Procedure, shortened: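 Compounds were applied to mec2-1 yeast cells. Their growth was then compared with that of vehicle-treated cultures to give growth inhibition.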

[3] = NCI Yeast Anticancer Drug Screen. Data for the sgs1 mgt1 strain (AID 161);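 note: 0% = growth of cultures given vehicle only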; settings: S. cerevisiae sgs1 mgt1 strain, active compounds read high; at 50.0 µM unless noted
Procedure, shortened: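 This yeast growth screen uses a strain with defined DNA-repair lesions; compound-treated growth is compared with vehicle-treated growth.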

[4] = NCI Yeast Anticancer Drug Screen. Data for the cln2 rad14 strain (AID 165);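 note: 0% = growth equal to vehicle treated cultures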; settings: S. cerevisiae cln2 rad14 strain, active compounds read high; at 50.0 µM unless noted
Procedure, shortened: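 Strain: cln2 rad14 yeast, altered in cell cycle control and DNA damage repair. Read-out: growth inhibition vs vehicle.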

[5] = NCI Yeast Anticancer Drug Screen. Data for the bub3 strain (AID 167); settings: S. cerevisiae bub3 mutant strain, active compounds read high; at 50.0 µM unless noted
Procedure, shortened: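 Part of a panel of yeast mutants defective in DNA damage repair or cell cycle regulation. Each strain is grown with compound, and inhibition is calculated relative to solvent-treated cultures.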

[6] = NCI Yeast Anticancer Drug Screen. Data for the mlh1 rad18 strain (AID 175); settings: S. cerevisiae mlh1 rad18 strain growth inhibition, active compounds read high; at 50.0 µM unless noted
Procedure, shortened: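 A repair-deficient yeast strain is exposed to test compound, and growth is scored relative to vehicle-treated controls.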

Measured: growth inhibition

CCNc1cccc(C)c1
inactive: [1] 28.9% | [2] -10.7% | [3] -16.2% | [4] -33.8% | [5] 12.8% | [6] 23.1%

O=[N+]([O-])c1cccnc1S(=O)(=O)c1ccccc1
inactive: [1] 36.9% | [2] 5.7% | [3] 12.2% | [4] 4.75% | [5] 6.2% | [6] -0.15%

OCCNc1cccc2ccccc12
inactive: [1] 31.6% | [2] -4.15% | [3] 35.2% | [4] 18.9% | [5] 8.8% | [6] 37.4%

CNC(=O)Nc1c(C)cccc1C
inactive: [1] 0.05% | [2] 6.1% | [3] -0.2% | [4] -26.2% | [5] 0.05% | [6] 4.05%

O=[N+]([O-])c1cc(C(Nc2nncs2)Nc2nncs2)ccc1Cl
inactive: [1] 12.6% | [2] 8.25% | [3] 43.9% | [4] 11% | [5] 2.5% | [6] 46.6%

Cc1ccc(C)c(N=Nc2c(C)nc(N)nc2C)c1
inactive: [1] 1.8% | [2] -10.2% | [3] -9.45% | [4] -34.2% | [5] -22.1% | [6] -3.05%

Cc1c(Cl)cccc1NC(=O)COc1ccc(Cl)cc1
inactive: [1] 16.4% | [2] 9.4% | [3] 4.2% | [4] -3.7% | [5] 6.5% | [6] 4.05%

O=c1[nH]cc(Br)c(=O)[nH]1
inactive: [1] 28.8% | [2] 19.7% | [3] 13.7% | [4] 9.3% | [5] 21.9% | [6] 37%

Cn1c(NN)nc2ccccc2c1=O
inactive: [1] -33.7% | [2] -3.25% | [3] -26.9% | [4] 5.55% | [5] -16.9% | [6] -27.8%

O=C(c1ccccc1)N1CCC(Nc2nccs2)O1 (stereo not given)
inactive: [1] -37.4% | [2] -26.1% | [3] -11.4% | [4] -9.75% | [5] -8.15% | [6] -2.35%

COC(=O)c1cc(C(=O)OC)c(CC(=O)C(=O)NC2C3CC4CC(C3)CC2C4)nc1CC(=O)C(=O)NC1C2CC3CC(C2)CC1C3 (stereo not given)
inactive: [1] 0.5% | [2] 25.2% | [3] -11.9% | [4] 10.2% | [5] 13.7% | [6] 10.9%

CCOC(=O)CC(c1ccccc1)C(C)(C(=O)OCC)C(=O)OCC (stereo not given)
inactive: [1] -18.3% | [2] -10.8% | [3] 14.8% | [4] 35.9% | [5] 14.2% | [6] -9.3%

NC(=S)N/N=C/c1ccc([N+](=O)[O-])s1
inactive: [1] 9.65% | [2] 1.1% | [3] 19.9% | [4] 25.1% | [5] 22% | [6] 32.5%

CC(=O)c1ccc2c(c1)sc1ccccc12
inactive: [1] 66.9% | [2] -25.3% | [3] -6.4% | [4] -2.25% | [5] 28.5% | [6] 55.9%

Nc1nc(Cl)cc(NCCO)n1
inactive: [1] -1.15% and -5.05% | [2] -36.6% and 7% | [3] -39.5% and 20.7% | [4] -7.85% and -0.25% | [5] -21.1% and 4.8% | [6] 1.8% and 43.4%

OC1COC(CCl)OC1C1OC(CCl)OCC1O (stereo not given)
inactive: [1] 10.2% | [2] 23.6% | [3] 17.9% | [4] 6.3% | [5] 19.4% | [6] 25.9%

COCc1cccc2ccnc(COC)c12
inactive: [1] -8.2% | [2] 2.45% | [3] 5.95% | [4] 9.4% | [5] -8.35% | [6] 5.25%

COc1ccc(/C=C/C(=O)O)c(OC)c1
inactive: [1] 1.25% | [2] 30.9% | [3] -7.55% | [4] 25.2% | [5] 28.1% | [6] -9.7%

OC[C@H]1N[C@H](CO)[C@@H](O)[C@H]1O
inactive: [1] 1.7% | [2] -10.2% | [3] 4.35% | [4] 16.8% | [5] -15.6% | [6] 10.2%

CCc1cc(C)c(C)cc1O
inactive: [1] -28.8% | [2] -31.6% | [3] -38.9% | [4] 0.5% | [5] -24.9% | [6] -22.4%

CC(C)C1N(N2C(=O)CS(=O)(=O)C2C(C)C)C(=O)CS1(=O)=O (stereo not given)
inactive: [1] 3.45% | [2] -15.1% | [3] -6.8% | [4] 6.75% | [5] -9.15% | [6] 24.3%

OCC1OCOC(CO)(CO)C1O (stereo not given)
inactive: [1] 1.15% | [2] 0.05% | [3] 8.1% | [4] -44.3% | [5] 21.7% | [6] 3.75%

CC1(C)OC(=O)C(=Cc2ccc3c(c2)OCO3)C(=O)O1
inactive: [1] 16.1% | [2] 4.25% | [3] -3.65% | [4] 19% | [5] -8% | [6] 5.1%

Nc1ncc2c(=O)[nH][nH]c(=O)c2n1
inactive: [1] 34.9% | [2] 31.6% | [3] 16.6% | [4] 12.4% | [5] 3.4% | [6] -5.5%

OCC[P+](c1ccccc1)(c1ccccc1)c1ccccc1
inactive: [1] 17.6% | [2] 12.1% | [3] -6.2% | [4] 16.4% | [5] -6.05% | [6] -11.3%

Cc1ccc2c(c1)C1(c3ccc(Cl)cc3Cl)Oc3ccc(C)cc3C(c3ccc(Cl)cc3Cl)(O2)O1
inactive: [1] -1.5% | [2] 1.5% | [3] 3.1% | [4] -4.65% | [5] -2.7% | [6] 16.6%

CCCCCCCOC(=O)C1(O)CCCCC1
inactive: [1] 6.1% | [2] 1.25% | [3] 6.65% | [4] 32.5% | [5] 16.8% | [6] -16.6%

COc1nc(NC2OC(COC(C)=O)C(OC(C)=O)C(OC(C)=O)C2OC(C)=O)c(N=CC=Nc2c(NC3OC(COC(C)=O)C(OC(C)=O)C(OC(C)=O)C3OC(C)=O)nc(OC)[nH]c2=O)c(=O)[nH]1 (stereo not given)
inactive: [1] -11.3% | [2] -8.45% | [3] -2.65% | [4] -16.8% | [5] -5.6% | [6] -11.5%

CC(CC(=O)c1cccc2ccccc12)C(=O)O (stereo not given)
inactive: [1] 19% | [2] 3.3% | [3] 2.85% | [4] 0.55% | [5] -10.7% | [6] 24.3%

CNc1c(F)c(C#N)c(F)c(F)c1C#N
inactive: [1] 9.35% | [2] -6.95% | [3] -16.6% | [4] -8.95% | [5] 0.55% | [6] 1.75%

COc1cc2c(c3oc4c(O)cccc4c(=O)c13)CC(C(C)(O)CO)O2 (stereo not given)
inactive: [1] 24.2% | [2] -11.6% | [3] -23.4% | [4] -9.25% | [5] -42.8% | [6] -33.6%

CNC(=O)NC(c1ccc(F)cc1)c1cc2c(cc1O)OCO2 (stereo not given)
inactive: [1] -2.2% | [2] -16.4% | [3] -2.4% | [4] 12.6% | [5] -1.8% | [6] 12.4%

COc1cccc(-c2cc(=O)c3cc(C)cnc3[nH]2)c1
inactive: [1] -17.2% | [2] 3.85% | [3] 4.05% | [4] -2.4% | [5] 18.8% | [6] -13.2%

CC1(C)OC2OC3C(Br)C(=O)OC3C2O1 (stereo not given)
inactive: [1] 14.8% | [2] -8.45% | [3] 24.7% | [4] 9.65% | [5] 24.1% | [6] 26.2%

O/N=C/c1ccc(O)cc1
inactive: [1] -63.2% | [2] -21.1% | [3] -14.4% | [4] -19.6% | [5] 2.55% | [6] -28.9%

O=C(C(/C=N/C(=S)NC1C(=O)Nc2ccccc21)=C(/O)c1ccccc1)c1ccccc1 (stereo not given)
inactive: [1] 9.6% | [2] -0.85% | [3] 16.9% | [4] 27.5% | [5] 21.7% | [6] -9.4%

CC1C(C)(C)C23CC12C1(OCCO1)C3Br (stereo not given)
inactive: [1] -11.4% | [2] -4.4% | [3] -6.6% | [4] 14.6% | [5] 10.8% | [6] 25.4%

O=C1OC(c2ccccc2)Cc2ccccc21 (stereo not given)
inactive: [1] -20.2% | [2] -10.8% | [3] -22.1% | [4] 4.55% | [5] 3.15% | [6] -9.9%

O=C1CCC2OC(=O)C3CCCC1C23 (stereo not given)
inactive: [1] -6.05% | [2] -1.85% | [3] -19% | [4] 0.1% | [5] -2.65% | [6] -14.2%

C1C2OC2CC2OC12 (stereo not given)
inactive: [1] -13.4% | [2] -9.35% | [3] -1.2% | [4] 55.8% | [5] -1.05% | [6] -4.25%
